Source: PubChem BioAssay
“And” between values parts separate entries of the source, which are not always exact repeats. Identical values can stand only once. Results filed as inconclusive are left out. The source made the active and inactive calls. Unless noted, the rule behind the calls is not given here.

Columns and labels:
[1] = stimulators of insulin release from INS-1E, primary screen, cell-based, 5 mM glucose, NPC library (AID 1117329;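 active = compound raises insulin release from rat beta cells at 5 mM glucose, no numeric limit stated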); settings: rat INS-1E insulin secretion, at 10 µM, stronger effect = higher value
[2] = growth inhibition of GSK3B-pretreated HCT116 cells – cell-based, CellTiter-Glo, 0.2 to 20 µM (AID 1117336;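 active = compounds lowering colon cancer cell viability after pretreatment blocking the GSK3B kinase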); settings: HCT116 viability after GSK3B inhibitor, at 20 µM, stronger effect = higher value
[3] = inhibition of endothelial tube formation, primary screen, imaging, VEGF stimulated, CD31 staining, tube area, NPC library (AID 1117340;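 active = compound that reduces growth-factor-driven endothelial tube area in a mixed cell culture, no cutoff stated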); settings: VEGF-stimulated ADSC/ECFC co-culture, at 10 µM, stronger effect = higher value
[4] = GLP1 release stimulators, primary, NCI-H716, NPC library (AID 1117341;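 active = compound raises GLP1 secretion from the human gut endocrine cells, with no numeric limit stated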); settings: NCI-H716 cells, at 10 µM, stronger effect = higher value
[5] = HCT116 colon cancer cell growth inhibition, primary screen, CellTiter-Glo luminescence, NPC library (AID 1117342;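 active = compounds that lower survival of HCT116 colon cancer cells in the luminescence readout, no numeric limit stated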); settings: at 20 µM (top of the series)
[6] = reduced SW480 viability measured with CellTiter-Glo, NPC library, primary (AID 1117343;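 active = compounds that lower viability of the colon cancer cells in the luminescence readout, with no numeric limit stated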); settings: CellTiter-Glo luminescence; at 20 µM (top of the series)
[7] = NPC library primary testing for decreased DLD-1 cell viability via CellTiter-Glo (AID 1117346;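 active = compounds that lower survival of DLD-1 colon cancer cells in the luminescence readout, no cutoff given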); settings: DLD-1 viability, CellTiter-Glo luminescence; at 20 µM (top of the series)
[8] = modulation of C. elegans fzo-1 (AID 1259413);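 note: fzo-1 mutant C. elegans worms in liquid wells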; settings: C. elegans fzo-1 modulator screen, mean read-out; stronger effect = higher value
[9] = system: Aerobactin synthetase IucA (Klebsiella pneumoniae); assay: inhibition of K. pneumoniae IucA enzyme – biochemical, Tocris library, absorbance (AID 1345561); settings: purified IucA enzyme assay, absorbance (OD) read-out; stronger effect = lower value;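 tested at 8 µM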;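 note: 100% = enzyme without compound and 0% = no enzyme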
[10] = viability loss in pontine glioma line – cell-based, JHH-DIPG-1, MIPE4.0, CellTiter-Glo, qHTS, dose response (AID 1347062; cut-off not given, nearly all actives have AC50 up to about 27 µM); settings: JHH-DIPG-1 viability, CellTiter-Glo ATP luminescence
[11] = viability loss in pontine glioma line – cell-based, SU-DIPG-IV, MIPE4.0, CellTiter-Glo, qHTS, dose response (AID 1347063; cut-off not given, nearly all actives have AC50 up to about 30 µM;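 note: compound exposure lasted 48 hours before the viability readout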); settings: CellTiter-Glo ATP luminescence
[12] = EMT-state selective cytotoxicity in co-culture – imaging, PC-3E GFP, TEM4-18 mCherry, primary screen (AID 1345086;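 active = compounds killing one labelled cell type while sparing the other, by normalised counts and ratio limits, not self-fluorescent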;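 for all read-outs here: cells exposed to compound for 72 h before imaging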;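 for red/green cell ratio (normalised): normalised mesenchymal count divided by normalised epithelial count so high means epithelial killing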); settings: PC-3E GFP / TEM4-18 mCherry co-culture, imaging cell counts, at 1 µM; for red/green cell ratio (normalised): actives lie on both sides, counts scaled to control wells, 1 = unselective
[13] = viability loss in pontine glioma line – cell-based, SU-DIPG-XVII, MIPE5.0, CellTiter-Glo, qHTS, dose response (AID 1347060; cut-off not given, nearly all actives have AC50 up to about 26 µM); settings: CellTiter-Glo ATP luminescence
[14] = viability loss in pontine glioma line – cell-based, SU-DIPG-XIII, MIPE4.0, CellTiter-Glo, qHTS, dose response (AID 1347061; cut-off not given, nearly all actives have AC50 up to about 37 µM;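 note: cells exposed to compound for 48 hours before readout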); settings: CellTiter-Glo ATP luminescence
[15] = viability loss in pontine glioma line – cell-based, SU-DIPG-XIII, MIPE5.0, CellTiter-Glo, qHTS, dose response (AID 1347064; cut-off not given, nearly all actives have AC50 up to about 23 µM); settings: CellTiter-Glo ATP luminescence
[16] = measured here: epithelial PC-3E GFP cell survival
[17] = measured here: mesenchymal TEM4-18 mCherry cell survival

CN1[C@@H]2CC[C@H]1CC(OC(=O)c1c[nH]c3ccccc13)C2 (some centres undefined)
inactive: insulin secretion stimulation [1] 13.7% | viability decrease [2] 24.6% | tube area decrease [3] 16.9% | GLP1 secretion stimulation [4] -0.1% | viability decrease (inhibition) [7] 43.6% | mean signal [8] 271 | remaining activity [9] 107% | outcome [10] | outcome [11]
active: inhibition of viability [5] 57.8% | viability decrease (inhibition) [6] 51.8%

Cc1c[nH]c2ccccc12
inactive: insulin secretion stimulation [1] -2.3% | viability decrease [2] 3.8% | tube area decrease [3] 5.5% | GLP1 secretion stimulation [4] -1.7% | inhibition of viability [5] 10.3% | viability decrease (inhibition) [6] 15% | viability decrease (inhibition) [7] 10% | red/green cell ratio (normalised) [12] 0.99
0.86: normalised cell number [12, 16]
0.85: normalised cell number [12, 17]

CCCCCCCCCCCCCCCCC(C(=O)O)C(O)(CC(=O)O)C(=O)O (centres undefined)
active: viability decrease [2] 99.8% | inhibition of viability [5] 99.3% | viability decrease (inhibition) [6] 103% | viability decrease (inhibition) [7] 102%
inactive: insulin secretion stimulation [1] 3.2% | tube area decrease [3] -7.3% | GLP1 secretion stimulation [4] -2.9% | red/green cell ratio (normalised) [12] 1.03
1.03: normalised cell number [12, 17]
1: normalised cell number [12, 16]

CN(CCOc1ccc(NS(C)(=O)=O)cc1)CCc1ccc(NS(C)(=O)=O)cc1
inactive: insulin secretion stimulation [1] 1.25% | viability decrease [2] 12.3% | GLP1 secretion stimulation [4] 0.3% | inhibition of viability [5] 11.9% | viability decrease (inhibition) [6] 13% | viability decrease (inhibition) [7] -6.9% | mean signal [8] 278 | outcome [13] | outcome [14] | outcome [10] | outcome [11]
active: tube area decrease [3] 3.3%

CNCCCCOc1ccccc1Cc1ccccc1
active: viability decrease [2] 82.8% | tube area decrease [3] 41% | inhibition of viability [5] 95.4% | viability decrease (inhibition) [6] 85.7% | viability decrease (inhibition) [7] 50.3%
inactive: insulin secretion stimulation [1] 19.5% | GLP1 secretion stimulation [4] 7.5% | mean signal [8] 234 | remaining activity [9] 120%

C[C@@H]1CN(c2c(F)c(F)c3c(=O)c(C(=O)O)cn(C4CC4)c3c2F)C[C@H](C)N1
inactive: insulin secretion stimulation [1] -0.9% | viability decrease [2] -4.4% | tube area decrease [3] -17.5% | GLP1 secretion stimulation [4] -0.3% | inhibition of viability [5] 4.9% | viability decrease (inhibition) [6] 24.4% | viability decrease (inhibition) [7] -6.7% | red/green cell ratio (normalised) [12] 1.1 and 1
1.18 and 1.13: normalised cell number [12, 17]
1.07 and 1.13: normalised cell number [12, 16]

O=C1CC2(CCCC2)CC(=O)N1CCNCC1COc2ccccc2O1 (centres undefined)
inactive: insulin secretion stimulation [1] 5% | viability decrease [2] -32% | tube area decrease [3] -4.9% | GLP1 secretion stimulation [4] -2.3% | inhibition of viability [5] 25.7% | viability decrease (inhibition) [6] 14.5% | viability decrease (inhibition) [7] -5.7% | mean signal [8] 200 | remaining activity [9] 96.6%

CN(C)CC/C=C1/c2ccccc2COc2ccc(CC(=O)O)cc21
inactive: insulin secretion stimulation [1] 1.85% | viability decrease [2] -0.6% | tube area decrease [3] 5.6% | GLP1 secretion stimulation [4] -0.7% | inhibition of viability [5] 3.7% | viability decrease (inhibition) [6] -7.7% | viability decrease (inhibition) [7] 7.1% | mean signal [8] 251 | outcome [13] | outcome [14] | outcome [10] | outcome [15]

CC(Cc1ccccc1)(NC(=O)CN)c1ccccc1 (centres undefined)
inactive: insulin secretion stimulation [1] 2.2% | viability decrease [2] -5.9% | tube area decrease [3] -10.6% | GLP1 secretion stimulation [4] 0.5% | inhibition of viability [5] 13.7% | viability decrease (inhibition) [6] 17.1% | viability decrease (inhibition) [7] 19.6% | mean signal [8] 268 | remaining activity [9] 116%

Cc1ccc(NC(=O)c2ccc(CN3CCN(C)CC3)cc2)cc1Nc1nccc(-c2cccnc2)n1
inactive: insulin secretion stimulation [1] -3.1% | tube area decrease [3] -31% | GLP1 secretion stimulation [4] 13.7% | mean signal [8] 251 | outcome [10] | outcome [11]
active: viability decrease [2] 94.3% | inhibition of viability [5] 98% | viability decrease (inhibition) [6] 97.6% | viability decrease (inhibition) [7] 88.8%

Brc1c(NC2=NCCN2)ccc2nccnc12
inactive: insulin secretion stimulation [1] 0.4% | viability decrease [2] 27% | tube area decrease [3] -5.2% | GLP1 secretion stimulation [4] -3.1% | inhibition of viability [5] 15.1% | viability decrease (inhibition) [6] 7.7% | viability decrease (inhibition) [7] -3.7% | mean signal [8] 249 | remaining activity [9] 80.2% and 100%

O=C1N(c2ccccc2)c2ccccc2C1(Cc1ccncc1)Cc1ccncc1
inactive: insulin secretion stimulation [1] 1.2% | viability decrease [2] -9.5% | tube area decrease [3] 17.6% | GLP1 secretion stimulation [4] 2.6% | inhibition of viability [5] -4.7% | viability decrease (inhibition) [6] 23.8% | viability decrease (inhibition) [7] -3.9% | mean signal [8] 247 | remaining activity [9] 110% | outcome [13] | outcome [14] | outcome [10] | outcome [11] | outcome [15]

C[C@@H]1CN(CCCn2c3ccccc3c3ccccc32)C[C@H](C)N1
inactive: insulin secretion stimulation [1] 16.2% | mean signal [8] 203 | remaining activity [9] 123%
active: viability decrease [2] 97.5% | tube area decrease [3] 48.2% | GLP1 secretion stimulation [4] 20% | inhibition of viability [5] 107% | viability decrease (inhibition) [6] 128% | viability decrease (inhibition) [7] 82.7%

O=C(O)/C=C(\CC(=O)O)C(=O)O
inactive: insulin secretion stimulation [1] -2.3% | viability decrease [2] 0.55% | tube area decrease [3] 5.8% | GLP1 secretion stimulation [4] 3.5% | inhibition of viability [5] 7.4% | viability decrease (inhibition) [6] 39.3% | viability decrease (inhibition) [7] 11.3% | red/green cell ratio (normalised) [12] 1.06
1.25: normalised cell number [12, 17]
1.18: normalised cell number [12, 16]

Cc1c(Nc2ncccc2C(=O)O)cccc1C(F)(F)F
active: viability decrease (inhibition) [6] 75.8%
1.12 and 1.03: normalised cell number [12, 17]
inactive: insulin secretion stimulation [1] -1.5% | viability decrease [2] -24.9% | tube area decrease [3] 5.8% | GLP1 secretion stimulation [4] -1.7% | inhibition of viability [5] 0.73% | viability decrease (inhibition) [7] 21.9% | red/green cell ratio (normalised) [12] 1.03 and 0.93
1.09 and 1.11: normalised cell number [12, 16]
